These results are taken from PubChem BioAssay (NCATS).

Experiment [1] can be described thus: Viability qHTS for spleen associated tyrosine kinase inhibitor (SYKi) naive MV4-11 cells (AID 1963823). Further: nearly all actives have a fitted effect of over 40% in size. The essentials: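 Luminescence from CellTiter-Glo, developed 10 min at room temperature, gave viability of MV4-11 cells never exposed to SYK inhibitor. Cells (500/well) had been incubated with compounds for 72 hr under standard culture conditions.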
The nature of experiment [2]: Viability qHTS for spleen associated tyrosine kinase inhibitor (SYKi) drug resistant MV4-11 cells (AID 1963824). Further: nearly all actives have a fitted effect of over 35% in size. The method in brief: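 CellTiter-Glo luminescence, read 10 min after reagent addition, reports viability after a 72 hr compound exposure. Cells are an MV4-11 line made resistant to SYK inhibition, seeded at 500 per well onto compound-containing plates.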
A general note: qHTS replaces the single test concentration by a dilution series.

Experiment [3] in a line: Quantitative highthroughput screen to assess conditional lethalithy of NOMO1 cells grown in RPMI1640 with untreated serum (RPMI+s) (AID 1963876). Further: nearly all actives have a fitted effect of over 35% in size.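 On Viability: 100% = DMSO wells and 0% = empty wells without cells.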 The essentials: (§1)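 Each medium arm—HPLM with 10% dialyzed FBS, or RPMI1640 with 5 mM glucose and 10% untreated or dialyzed FBS—was screened against an 11-point, 3-fold compound titration for 48 h at 37 °C, with CellTiter-Glo luminescence as endpoint.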

Experiment [4] can be described thus: Quantitative highthroughput screen to assess conditional lethalithy of NOMO1 cells grown in RPMI1640 with dialyzed fetal bovine serum (RPMI+ds) (AID 1963877). Further: nearly all actives have a fitted effect of over 30% in size.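 On Viability: series mostly up to about 46 µM; 100% = DMSO control wells and 0% = empty wells.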 The essentials:
as §1

Experiment [5] is described as follows: Quantitative highthroughput screen to assess conditional lethalithy of NOMO1 cells grown in Human Plasma-Like Medium with dialyzed fetal bovine serum (HPLM+ds) (AID 1963878). Further: nearly all actives have a fitted effect of over 35% in size.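 On Viability: 100% = DMSO wells and 0% = empty wells on each plate.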 The method in brief: as §1
Experiment [6] can be described thus: Quantitative highthroughput screen to assess conditional lethalithy of P12 Ichikawa cells grown in Human Plasma-Like Medium with dialyzed fetal bovine serum (HPLM+ds) (AID 1963879). Further: nearly all actives have a fitted effect of over 35% in size. On Viability: series mostly up to about 46 µM. To be noted: Potency: viability. The method in brief:
as §1

A short description of experiment [7]: Quantitative highthroughput screen to assess conditional lethalithy of P12 Ichikawa cells grown in RPMI1640 with dialyzed fetal bovine serum (RPMI+ds) (AID 1963880). Further: nearly all actives have a fitted effect of over 35% in size.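 On Viability: 100% = DMSO wells and 0% = empty wells on each plate.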 The conditions noted are these: Potency: P12-Ichikawa viability. The essentials: as §1
The nature of experiment [8]: Quantitative highthroughput screen to assess conditional lethalithy of P12 Ichikawa cells grown in RPMI1640 with untreated serum (RPMI+s) (AID 1963881). Further: nearly all actives have a fitted effect of over 35% in size.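 On Viability: series mostly up to about 46 µM; 100% = DMSO wells and 0% = empty wells without cells.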 The conditions noted are these: Potency: viability. The method in brief: as §1
Experiment [9] can be described thus: Quantitative highthroughput screen to assess conditional lethalithy of SEM cells grown in Human Plasma-Like Medium with dialyzed fetal bovine serum (HPLM+ds) (AID 1963882). Further: nearly all actives have a fitted effect of over 35% in size. On Viability: series mostly up to about 46 µM. The essentials: as §1
A short description of experiment [10]: Quantitative highthroughput screen to assess conditional lethalithy of SEM cells grown in RPMI1640 with unreated serum (RPMI+s) (AID 1963883). Further: nearly all actives have a fitted effect of over 35% in size.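 On Viability: 100% = DMSO wells and 0% = empty wells without cells.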 The essentials: as §1
Experiment [11] in a line: Quantitative highthroughput screen to assess conditional lethalithy of SEM cells grown in RPMI1640 with dialyzed fetal bovine serum (RPMI+ds) (AID 1963884). Further: nearly all actives have a fitted effect of over 35% in size.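 On Viability: series mostly up to about 46 µM; 100% = DMSO control wells and 0% = empty wells without cells.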 The essentials: as §1
The nature of experiment [12]: Cellular viability qHTS for adrenocortical cancer (ACC) cell line SW-13 (AID 1963989). Further: nearly all actives have a fitted effect of over 65% in size.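 On activity (max response): cells grown in serum-free medium with ITS supplement; on the % scale 0 is the no-effect control and ±100 the full control effect.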 The conditions noted are these: SW-13 ACC cells viability, CellTiter-Glo, 48 h; activity (max response): active compounds read low. The essentials: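 Here, serum-free SW-13 cultures were dosed up to 46 uM. Following 48 h, ATP-dependent luminescence (CellTiter-Glo) reported viable cells, and logistic modeling produced IC50 values.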

A short description of experiment [13]: Cellular viability qHTS for adrenocortical cancer (ACC) cell line NCI-H295R (AID 1963990). Further: nearly all actives have a fitted effect of over 60% in size. The essentials:
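Viability of NCI-H295R after 48 h of treatment (final up to 46 uM) measured through cellular ATP luminescence.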

Where “and” joins values, the source holds several entries; their conditions need not be identical. Identical values can stand only once. Results filed as inconclusive are left out. A number with no mark means an inactive call. Calls of active or inactive are those of the source. The call rests on the fitted dose curve; in most records, active means well fitted curve in the direction sought with a large enough effect; inconclusive means small, poorly fitted or top-dose-only effect, or another doubt; inactive means no such curve, though single readings can be large; an effect the other way counts as inactive or inconclusive.
Potency means the concentration at half of the fitted maximal effect.

Take `C/C(=C\CCC(C)CCO)C(=O)OC[C@H]1O[C@@H](O[C@@H]2OC=C(C(=O)O)[C@H]3CC[C@](C)(O)[C@@H]23)C(O)[C@@H](O)C1O` (stereo partly specified): the Potency result in experiment [1] and in experiment [2] was “inactive” each time.
As to `CCOc1ccccc1OCCNC(C)Cc1ccc(OC)c(S(N)(=O)=O)c1` (stereo unspecified), the Potency result in experiment [1], in experiment [2], in experiment [3], in [4], in experiment [5] and in experiment [6] was “inactive” each time. For the same molecule, the Potency entry in experiment [7], in [8], in experiment [9], in experiment [10] and in experiment [11] was “inactive” each time.
Take `Cc1cccc(N(C)C(=S)Oc2ccc3c(c2)C2CCC3C2)c1` (stereo unspecified): the Potency result in experiment [1] and in experiment [2] was “inactive” throughout.
For `CCC(=O)N1CCN(c2ccc(-n3c(=O)ccc4cnc5ccc(-c6cnc7ccccc7c6)cc5c43)cc2C(F)(F)F)CC1`, the Potency in experiment [1] was 42.2 nM (active) and 36.2 nM (active); in [2] it was 59.6 nM (active) and 102 nM (active); in [3] it was 0.132 µM (active).
`CC(C)C1CCC(C(=O)N[C@H](Cc2ccccc2)C(=O)O)CC1` (stereo partly specified): the Potency entry in experiment [1], in experiment [2], in [3], in experiment [4], in experiment [5] and in experiment [6] was “inactive” each time. Also, the Potency entry in experiment [7], in experiment [8], in [9], in [10], in [11] and in [13] was “inactive” in each case. Further, in experiment [12], the activity (max response) was 3.47% and 2.35%.
On to `C[N+]1(C)[C@@H]2C[C@@H](OC(=O)C(O)(c3cccs3)c3cccs3)C[C@H]1[C@@H]1O[C@@H]12`, for which the Potency entry in [1], in experiment [2], in [3], in [4], in experiment [5] and in [6] was “inactive” each time. The Potency entry in experiment [7], in experiment [8], in experiment [9], in experiment [10] and in [11] was “inactive” in each case.
Turning to `NC(=O)c1noc([C@H](CCCC2CCCCC2)CC(=O)NO)n1`, the Potency in [1] was 8.2 µM (active); in experiment [2], 4.17 µM (active); in [3] it was 16.6 µM (active); in experiment [4], 23.5 µM (active); in experiment [5], 18.7 µM (active); in experiment [6] it was 23.5 µM (active). In addition, the Potency in experiment [7] was 18.7 µM (active); in experiment [8] it was 18.7 µM (active); in experiment [9], 18.7 µM (active); in [10] it was 16.6 µM (active); in [11], 18.7 µM (active).
On to `CC(C)NCC(O)c1ccc(NS(C)(=O)=O)cc1` (stereo unspecified), for which the Potency result in experiment [1], in experiment [2], in experiment [3], in experiment [4], in [5] and in [6] was “inactive” each time. For the same molecule, the Potency result in experiment [7], in experiment [8], in experiment [9], in experiment [10] and in experiment [11] was “inactive” in each case. The activity (max response) in [12] was 2.53%.
As for `C[C@]12CCC(=O)C=C1[C@@H](O)C[C@@H]1[C@@H]2[C@@H](O)C[C@@]2(C)[C@H]1CC[C@]2(O)C(=O)CO`, the Potency result in [1] and in [2] was “inactive” each time.
For the molecule `COC(=O)c1ccc(=O)c2nc3/c(=C/O)c(O)cc(=O)c3[nH]c12`, the Potency entry in [1] and in experiment [2] was “inactive” each time.
Take `CC(C)C[C@H](NC(=O)[C@H](CCc1ccccc1)NC(=O)CN1CCOCC1)C(=O)N[C@@H](Cc1ccccc1)C(=O)N[C@@H](CC(C)C)C(=O)[C@@]1(C)CO1`: the Potency in [1] was 0.003 µM (active); in [2] it was 10.6 nM (active) and 4.7 nM (active); in experiment [3], 0.0372 µM (active); in experiment [4], 0.0372 µM (active); in experiment [5], 0.0372 µM (active); in experiment [6], 0.0332 µM (active). Also, the Potency was 0.0235 µM (active) in experiment [7]; 0.0209 µM (active) in [8]; 0.0132 µM (active) in experiment [9]; 0.0083 µM (active) in experiment [10]; 0.0132 µM (active) in experiment [11]; 103 nM (active) and 112 nM (active) in [12].
On to `CC(C)(N)c1ccc(-c2nc3ccccc3nc2-c2ccccc2)cc1`, for which the Potency in [1] was 9.2 µM (active); in [2], 14.8 µM (active); in experiment [3], 0.0743 µM (active); in [4], 0.0833 µM (active); in [5], 0.0235 µM (active); in [6], 0.0235 µM (active). Besides, the Potency was 0.0743 µM (active) in [7]; 0.0935 µM (active) in experiment [8]; 0.0469 µM (active) in [9]; 0.0148 µM (active) in [10]; 0.0332 µM (active) in [11]. In addition, in [12], the activity (max response) was -5.56%.
As for `CN(C)Cc1c(C(=O)NCCOc2ccc(C(=O)NO)cc2)oc2ccccc12`, the Potency is 326 nM (active) and 296 nM (active) in [1]; 259 nM (active) and 235 nM (active) in [2]; 4.18 µM (active) in [3]; 4.18 µM (active) in experiment [4]; 4.18 µM (active) in experiment [5]; 2.35 µM (active) in experiment [6]. The Potency in [7] was 2.96 µM (active); in experiment [8] it was 2.09 µM (active); in experiment [9], 1.18 µM (active); in [10], 1.32 µM (active); in experiment [11], 1.48 µM (active); in [12], 1.26 µM (active). Besides, the Potency in experiment [13] is 0.794 µM (active).
Regarding `CN1CCN(c2cccc(Nc3nc4c(-c5ccc(S(C)(=O)=O)cc5)cccn4n3)c2)CC1`, the Potency in [1] is 146 nM (active) and 132 nM (active); in [2], 130 nM (active) and 296 nM (active). Besides, the Potency entry in experiment [3] is “inactive”.
Consider `CC(=O)OC1(C)CC(O)C2(O)C=COC(OC3OC(CO)C(O)C(O)C3O)C12` (stereo unspecified), for which the Potency result in experiment [1] and in experiment [2] was “inactive” in each case.
With `CNC[C@H](O)c1ccc(O)c(O)c1`, the Potency result in [1], in experiment [2], in [3], in experiment [4], in [5] and in experiment [6] was “inactive” each time. The Potency result in [7], in [8], in experiment [9], in experiment [10] and in experiment [11] was “inactive” throughout. For the same molecule, in [12], the activity (max response) was -16.4% and -3.87%.
Regarding `COc1cc([C@@H]2c3cc4c(cc3[C@@H](O[C@@H]3O[C@@H]5CO[C@@H](C)O[C@@H]5[C@H](O)[C@@H]3O)[C@H]3COC(=O)[C@H]23)OCO4)cc(OC)c1O`, the Potency in experiment [1] is 0.59 µM (active); in [2], 0.525 µM (active); in [3], 2.09 µM (active); in experiment [4], 2.35 µM (active); in [5] it was 1.87 µM (active); in experiment [6], 0.935 µM (active). Moreover, the Potency was 0.833 µM (active) in experiment [7]; 0.662 µM (active) in experiment [8]; 0.526 µM (active) in experiment [9]; 0.132 µM (active) in [10]; 0.166 µM (active) in experiment [11]; 11.2 µM (active) in experiment [12]. The Potency in experiment [13] is 20 µM (active).
